Measurements published in PubChem BioAssay AID651956 (Broad Institute, 2012).
Entries with a potency or affinity are not part of this list. Results filed as inconclusive are left out. Calls of active or inactive are those of the source.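 Rule for the calls: active = in every test run, a fitted half-maximal concentration for signal decrease at or below twice the highest tested concentration; inconclusive = runs disagree, flat 30 to 70% decrease, or poor fit; inactive = the rest.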

assay: miR-122 activators in hepatoma reporter cells, dose response, cell-based, Huh7 psiCHECK-miR122, Renilla luciferase, cherry-picked (AID 651956); settings: 48 h; series mostly up to 35 µM; activity change, negative = signal decrease: at the top concentration;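 note: Renilla luciferase from a miR-122 sensor reporter so lower signal means miR-122 activation; 0% = median neutral control wells and -100% = median positive control wells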

Activity change, negative = signal decrease, inactive:
Cc1onc(-c2ccccc2)c1C(=O)NCc1ccccn1 -31.6%
CC(C)Oc1ccc(CNCCC2(C(C)C)CCOC(C)(C)C2)cc1 (stereo not drawn) 186%
CCNC(=O)Nc1ccc2c(c1)C(=O)N(C)[C@H]1CC[C@H](CC(=O)Nc3ccccc3F)O[C@@H]1CO2 74.2%
